Source: PubChem BioAssay
Where “and” joins values, the source holds several entries; their conditions need not be identical. Equal values may be shown once. For some assays here: Entries with a potency or affinity are not part of this list. Calls of active or inactive are those of the source. Cut-off read from the data, not from the text of the source, unless noted: active = parasite load remaining mostly below about 12% (no sharp cut-off); inactive = mostly above about 10%.

Experiments:
[1] = polyglutamine-triggered caspase-3 activation inhibitors, cell-based (AID 1583); settings: polyglutamine-induced caspase-3 activation, cell assay; stronger effect = higher value;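 tested at 10 µM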
[2] = suppressors of polyQ aggregation in yeast, 75Q-TubU reporter (AID 1593); settings: Yeast 75Q polyglutamine aggregation reporter
[3] = rescue of polyQ-huntingtin neuronal dysfunction in worms, whole organism, C. elegans mechanosensory neurons, N-terminal huntingtin (AID 1599); settings: touch response, stronger effect = higher value
[4] = inhibitors of mitochondrial cytochrome c release, biochemical, purified mitochondria (AID 1603); settings: stronger effect = lower value;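 note: mouse liver mitochondria challenged with calcium chloride; signal normalized to the plate average as 100%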
[5] = inhibitors of polyQ protein aggregation (AID 1604); settings: polyglutamine-induced protein aggregation inhibition assay; stronger effect = higher value; tested at 2.5 µM
[6] = enhancers of glutamate uptake in motor neurons, MN-1 cell line (AID 1612); settings: MN-1 motor neuron cells, stronger effect = higher value;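 note: tested at 1 µM final; 0% = mean of DMSO vehicle wells on each plate; positive means more glutamate uptake than control and negative means less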
[7] = reducers of polyQ inclusions in PC12 cells, cell-based, NGF-treated PC12, GFPQ80 (AID 1614); settings: PC12 NGF-treated GFP-polyQ80 inclusion reduction;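 note: lower means fewer inclusions and 0 means no inclusions at all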
[8] = suppressors of polyglutamine aggregation in yeast, 75Q-TubH (AID 1616); settings: S. cerevisiae 75Q-TubH polyglutamine aggregation suppression; stronger effect = higher value
[9] = liver-stage malaria parasite growth inhibition, primary screen, cell-based, HepG2, luciferase luminescence, HepG2 viability (AID 624349);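 note: 100% = mean of DMSO negative control wells on the same plate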; settings: P. berghei liver stage in HepG2, luciferase luminescence, concentration not given here; parasite load remaining: stronger effect = lower value; viability: measured here: HepG2 viability without parasites
[10] = differential killing of epithelial or mesenchymal cells, primary screen, imaging, PC-3E GFP, TEM4-18 mCherry, co-culture (AID 1345086;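 active = compounds killing one labelled cell type while sparing the other, by normalised counts and ratio limits, not self-fluorescent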;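 for all read-outs here: cells exposed to compound for 72 h before imaging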;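 for red/green cell ratio (normalised): normalised mesenchymal count divided by normalised epithelial count so high means epithelial killing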); settings: imaging cell counts, at 1 µM; for red/green cell ratio (normalised): actives lie on both sides, counts scaled to control wells, 1 = unselective
[11] = sensitizers of A549 cells to miR-34 induction, primary screen, imaging, A549 dox-inducible miR-34, nuclei and caspase counts (AID 1347080;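 active = compounds whose cell count with miR-34 switched on is under 0.7 times the count with it off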); settings: A549 miR-34 inducible, Hoechst nuclei count, 48 h
[12] = measured here: epithelial PC-3E GFP cell survival
[13] = measured here: mesenchymal TEM4-18 mCherry cell survival
[14] = stronger effect = lower value, cell number ratio, induced over uninduced
[15] = measured here: relative caspase fold change +Dox/-Dox
[16] = measured here: total cells with miR-34 induction, stronger effect = lower value
[17] = measured here: total cells without miR-34 induction

Row | Structure (SMILES) | inhibition [1] [%] | score [2] | rescue above control [3] | cytochrome c release ratio [4] | inhibition of aggregation [5] [%] | glutamate uptake change [6] [%] | inclusion score [7] | aggregation suppression score [8] | parasite load remaining [9] | viability [9] | red/green cell ratio (normalised) [10] | normalised cell number [10, 12] | normalised cell number [10, 13] | fold change [11, 14] | fold change [11, 15] | cell count [11, 16] | cell count [11, 17]
1 | CO[C@@H]1[C@@H](O[C@@H]2O[C@H](C)[C@@H](O[C@H]3C[C@@](C)(O)[C@H](O)[C@H](C)O3)[C@H](N(C)C)[C@H]2O)[C@@H](CC=O)C[C@@H](C)[C@@H](O[C@H]2CC[C@H](N(C)C)[C@@H](C)O2)/C=C/C=C/C[C@H](C)OC(=O)C[C@H]1O | 7.63 | 1.61 | 24.9 | 1.41 | 50.8 | -5.09 | 2 | 1.01 | 143% (inactive) and 69.7% (inactive) | 83.9% and 197% | 0.86 (inactive) | 1.23 | 1.05 | 0.795 (inactive) | 4.68 | 10300 | 12900
2 | CCN1CCN(C(=O)NC(C(=O)NC2C(=O)N3C(C(=O)O)=C(CSc4nnnn4C)CSC23)c2ccc(O)cc2)C(=O)C1=O (centres undefined) | 16.1 | 1.1 | -10 | 0.84 | 50.2 | 15.1 | 2 | 1.47 | 146% (inactive) and 45.3% (inactive) | 72.7% and 103% | 1.23 (inactive) | 0.99 | 1.22 | 0.914 (inactive) | 3.35 | 12000 | 13100
3 | CC12CCC(=O)C=C1CCC1C2[C@@H](O)CC2(C)C1CC[C@]2(O)C(=O)COP(=O)(O)O (some centres undefined) | -6.16 | 1.65 | -3.35 | 1.1 | 44.7 | 26.3 | 2 | 1.46 | 75.6% (inactive) | 91.2% | 0.95 (inactive) | 1.05 | 0.99 | 0.789 (inactive) | 1.68 | 7430 | 9410
4 | CC1(C)O[C@@H]2CC3C4C[C@H](F)C5=CC(=O)CC[C@]5(C)C4[C@@H](O)C[C@]3(C)[C@]2(C(=O)CO)O1 (some centres undefined) | 6.64 | 1.49 | 7.14 | 1.08 | 66.7 | 17 | 2.5 | 0.898 | 151% (inactive) and 47.9% (inactive) | 68.8% and 102% | 1.21 (inactive) | 1.17 | 1.42 | 0.854 (inactive) | 2.6 | 7720 | 9050
5 | CNC[C@@H](O)c1ccc(O)c(O)c1 | 15.5 | 1.46 | -0.75 | 0.7 | 86.2 | -6.16 | 1 | 1.31 | 51.9% (inactive) and 119% (inactive) | 72.9% and 92% | 1.49 (inactive) | 1.01 | 1.5 | 0.901 (inactive) | 3.62 | 11500 | 12800
6 | C[C@]12CCC3c4ccc(O)cc4CCC3C1CC[C@@H]2O (some centres undefined) | 29.2 | 0.39 | 6.83 | 1.24 | 47.9 | 35.2 | 2 | 0.216 | 84% (inactive) and 56.6% (inactive) | 74.3% and 92.5% | 1.16 (inactive) | 1.32 | 1.53 | 0.991 (inactive) | 1.49 | 11000 | 11100
7 | CN[C@@H]1C(OC2[C@H](O[C@H]3[C@H](O)[C@@H](O)[C@H](N=C(N)N)[C@@H](O)[C@@H]3N=C(N)N)OC(C)[C@]2(O)CO)OC(CO)C(O)C1O (some centres undefined) | -7.45 | 1.24 | 1.04 | 0.93 | 82.2 | -1.61 | 2 | 1.17 | 87.5% (inactive) and 63.1% (inactive) | 69.8% and 93.3% | 1.34 (inactive) | 1.05 | 1.41 | 0.819 (inactive) | 1.34 | 10800 | 13200
8 | CCN1CCN(C(=O)NC(C(=O)N[C@@H]2C(=O)N3[C@@H]2SC(C)(C)[C@@H]3C(=O)O)c2ccccc2)C(=O)C1=O (some centres undefined) | -12.4 | 1.33 | 11.4 | 1 | 57.7 | 3.02 | 2 | 1.27 | 83.4% (inactive) and 122% (inactive) | 73% and 103% | 1.25 (inactive) | 0.93 | 1.17 | 0.831 (inactive) | 1.11 | 10100 | 12200
9 | CCC(=O)O[C@]1(C(=O)CCl)[C@@H](C)CC2C3CCC4=CC(=O)C=C[C@]4(C)[C@@]3(F)[C@@H](O)C[C@@]21C (some centres undefined) | -7.85 | 0.96 | 0.61 | 1.1 | 51 | 19.7 | 2 | 1.08 | 202% (inactive) and 73.8% (inactive) | 86% and 95.6% | 1.11 (inactive) | 1.12 | 1.25 | 0.913 (inactive) | 3.26 | 7630 | 8360
10 | CCCC1O[C@@H]2CC3C4CCC5=CC(=O)C=CC5(C)C4[C@@H](O)CC3(C)[C@]2(C(=O)CO)O1 (some centres undefined) | 18.7 | 1.33 | -3.37 | 1.5 | 69.2 | -4.39 | 2 | 1.53 | 34.5% (inactive) and 13.1% (inactive) | 88.8% | 1.29 (inactive) | 0.99 | 1.27 | 0.872 (inactive) | 1.29 | 6800 | 7800
11 | C[C@H](CCC(=O)O)[C@H]1CCC2C3C(CC[C@@]21C)[C@@]1(C)CC[C@@H](O)C[C@H]1C[C@@H]3O (some centres undefined) | 20.5 | -0.02 | 3.58 | 1.17 | 66.7 | -4.34 | 2 | 0.256 | 50.6% (inactive) and 45.5% (inactive) | 77.3% and 94.5% | 1.02 (inactive) | 1.05 | 1.08 | 0.898 (inactive) | 1.12 | 11500 | 12900
12 | Nc1ncnc2c1ncn2C1O[C@H](COP(=O)(O)O)[C@@H](O)[C@H]1O (some centres undefined) | 5.37 | 1.5 | 1.04 | 0.86 | 92.6 | -13.1 | 2 | 1.2 | 124% (inactive) and 48.3% (inactive) | 75.9% and 108% | 0.96 (inactive) | 1.18 | 1.13 | 0.861 (inactive) | 1.84 | 11700 | 13600
13 | NC[C@@H]1O[C@H](O[C@@H]2[C@@H](CO)OC(O[C@@H]3[C@@H](O)[C@H](N)C[C@H](N)[C@H]3OC3O[C@H](CN)[C@@H](O)[C@H](O)[C@H]3N)[C@@H]2O)[C@H](N)[C@@H](O)[C@@H]1O (some centres undefined) | -14.5 | 0.97 | 4.93 | 0.82 | 43.7 | -6.09 | 2 | 1.49 | 59.3% (inactive) | 91.2% | 0.97 (inactive) | 1.02 | 0.98 | 0.934 (inactive) | 0.542 | 12000 | 12900
14 | O=C1O[C@@H](CO)[C@H](O)[C@@H](O)[C@@H]1O | -15.4 | 1.29 | 7.61 | 0.98 | 50.7 | -5.06 | 2 | 1.09 | 176% (inactive) and 30.6% (inactive) | 83.8% and 96.7% | 1.05 (inactive) | 0.98 | 1.02 | 0.946 (inactive) | 2.61 | 12000 | 12600
15 | NC(N)=Nc1nc(CSCC/C(N)=N\S(N)(=O)=O)cs1 | -15 | 1.36 | -0.31 | 1.43 | 82 | -4.06 | 1 | 1.04 | 106% (inactive) and 35.6% (inactive) | 69.4% and 84.3% | 1.13 (inactive) | 0.95 | 1.07 | 0.887 (inactive) | 1.64 | 11500 | 12900
16 | NCC[C@@H](O)C(=O)N[C@@H]1C[C@H](N)[C@@H](O[C@H]2O[C@H](CN)[C@@H](O)[C@H](O)[C@H]2O)[C@H](O)[C@H]1O[C@H]1O[C@H](CO)[C@@H](O)[C@H](N)C1O (some centres undefined) | -41.9 | 1.11 | -4.05 | 0.95 | 36.6 | 9.38 | 2 | 1.24 | 115% (inactive) and 70.5% (inactive) | 74.2% and 95.8% | 1 (inactive) | 1.2 | 1.2 | 0.885 (inactive) | 0.583 | 10600 | 11900
17 | CC(=O)OCC(=O)[C@@]1(O)CCC2C3CCC4=CC(=O)CC[C@]4(C)C3C(=O)C[C@@]21C (some centres undefined) | -3.61 | 1.04 | -2.34 | 0.91 | 69.7 | -1.1 | 2 | 0.738 | 120% (inactive) and 65.9% (inactive) | 67.1% and 90.7% | 1.08 (inactive) | 1.08 | 1.17 | 0.911 (inactive) | 0.583 | 11400 | 12500
18 | C#C[C@]1(O)CCC2C3CCC4=CC(=O)CC[C@@H]4C3CC[C@@]21C (some centres undefined) | -3.25 | 0.94 | 10.4 | 1.47 | 89.7 | -5.05 | 2 | 0.524 | 118% (inactive) and 51.8% (inactive) | 71.2% and 90% | 0.86 (inactive) | 1.29 | 1.11 | 0.914 (inactive) | 1.55 | 10400 | 11300
19 | CN[C@@H]1C(O)[C@@H](O[C@@H]2[C@@H](O)[C@H](O[C@H]3OC(CN)=CC[C@H]3N)[C@@H](N)C[C@H]2N)OC[C@]1(C)O (some centres undefined) | 11.9 | 1.54 | -2.25 | 1.22 | 66.2 | -12 | 2 | 1.05 | 96.3% (inactive) and 41.6% (inactive) | 74.6% and 94.8% | 1.18 (inactive) | 1.02 | 1.2 | 0.967 (inactive) | 4.46 | 11400 | 11800
20 | CCCC(=O)O[C@]1(C(=O)CO)CCC2[C@@H]3CCC4=CC(=O)CC[C@]4(C)C3[C@@H](O)C[C@@]21C (some centres undefined) | -18.1 | 1.15 | -7.82 | 1.03 | 77.8 | 33.4 | 2 | 1.38 | 170% (inactive) and 68.7% (inactive) | 85% and 121% | 1.26 (inactive) | 1.07 | 1.34 | 0.953 (inactive) | 2.16 | 7610 | 7980
21 | CC(=O)O[C@H]1C[C@@]2(C)[C@@H](C[C@@H](O)C3[C@]2(C)CC[C@H]2[C@H](C)[C@H](O)CC[C@]32C)/C1=C(/CCC=C(C)C)C(=O)O (some centres undefined) | 8.99 | 1.55 | -0.35 | 1.24 | 12.1 | 11.6 | 2 | 1.1 | 99.6% (inactive) and 102% (inactive) | 71.9% and 91.9% | 1.29 (inactive) | 1.06 | 1.36 | 0.927 (inactive) | 1.7 | 11800 | 12700
22 | NC(=O)c1cc[n+](CC2=C(C(=O)O)N3C(=O)C(NC(=O)C(c4ccccc4)S(=O)(=O)[O-])C3SC2)cc1 (centres undefined) | -4.99 | 0.99 | -3.36 | 0.92 | 24.1 | -27.4 | 2 | 1.42 | 51% (inactive) | 86.8% | 0.99 (inactive) | 1.08 | 1.07 | 0.877 (inactive) | 3.65 | 11600 | 13200
